According to PubChem BioAssay AID1645855 (Buhrlage Lab, Dana-Farber Cancer Institute and Novartis …, 2021):
In all, about 47,000 compounds went through this assay and about 3,100 (6.6%) were called active. Rule as the data show it: active = inhibition above about 30%; inactive = the rest. The full list was thinned out, with actives kept by preference.

The molecules below were run against Ubiquitin carboxyl-terminal hydrolase 17-like protein 5 (Homo sapiens) (UniProt A8MUK1) (assay: inhibitors of human USP17 deubiquitinase (AID 1645855)). Settings: purified USP17, Ub-rhodamine cleavage fluorescence, 3 h; at 50 µM; stronger effect = higher value.
Ubiquitin carboxyl-terminal hydrolase 17-like protein 5 (Homo sapiens), sequence (A8MUK1 whole entry, looked up): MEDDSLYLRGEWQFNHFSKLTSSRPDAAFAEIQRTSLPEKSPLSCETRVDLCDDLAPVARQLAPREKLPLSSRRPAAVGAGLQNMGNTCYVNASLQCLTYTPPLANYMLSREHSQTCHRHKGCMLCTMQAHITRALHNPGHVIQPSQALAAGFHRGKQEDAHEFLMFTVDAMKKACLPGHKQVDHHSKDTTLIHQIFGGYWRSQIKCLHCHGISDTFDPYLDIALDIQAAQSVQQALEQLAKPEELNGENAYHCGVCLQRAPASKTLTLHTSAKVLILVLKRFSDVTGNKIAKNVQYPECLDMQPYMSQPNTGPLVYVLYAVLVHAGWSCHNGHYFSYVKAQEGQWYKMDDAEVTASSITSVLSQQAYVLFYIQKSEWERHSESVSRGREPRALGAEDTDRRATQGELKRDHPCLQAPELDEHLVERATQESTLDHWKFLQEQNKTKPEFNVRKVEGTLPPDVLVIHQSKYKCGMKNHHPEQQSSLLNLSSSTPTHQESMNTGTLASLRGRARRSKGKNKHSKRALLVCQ

Row | SMILES | inhibition
1 | CC1=N[C@@]2(CC[C@@H]3CN(C(=O)Nc4ccccc4C)C[C@@H]32)C(=O)N1CC1CC1 | -23.9% (inactive)
2 | O=C(C1CCN(S(=O)(=O)c2ccc(Cl)cc2)CC1)N1CC[C@@]2(O)CCCC[C@H]2C1 | -1.48% (inactive)
3 | COc1cnc(CSc2nccc(C)n2)cc1OCC(=O)Nc1ccc(C)cc1C | 2.43% (inactive)
4 | O=C(Cc1ccc(F)cc1)Nc1ccccc1Cc1ccccc1 | 27.4% (inactive)
5 | CCCN1CCN(c2ccc(C(=O)O)cc2NS(=O)(=O)c2cc(F)ccc2F)CC1 | 10.4% (inactive)
6 | CC(C)c1ccc(OCC(=O)NCc2nnnn2-c2ccc(Cl)cc2)cc1 | 11.8% (inactive)
7 | Cc1cccc(NC(=O)Cn2c(C)ncc(C(=O)NC3CCCC3)c2=O)c1C | 2.77% (inactive)
8 | CC(=O)O[C@H]1C[C@@]23COC(=O)/C=C(\C)CCOC(=O)/C=C/C=C\C(=O)O[C@@H]4C[C@@H](O[C@@H]2C=C1C)[C@@]1(CO1)[C@]43C | -0.539% (inactive)
9 | Nn1c(SCC(=O)Nc2ccccc2F)nnc1-c1n[nH]c2c1CCC2 | 41.7% (active)
10 | COc1ccc(-c2nnc(-c3cccc(S(=O)(=O)N4CCCC4)c3)o2)cc1 | 13.3% (inactive)
11 | NC(=O)c1ccccc1NC(=O)C1CN(c2nc3c(F)cccc3s2)C1 | 31% (active)
12 | Cc1ccc(C)c(N2CCN(C(=O)CCC(=O)Nc3ccc4nc(N5CCN(C)CC5)cc(C)c4c3)CC2)c1 | -11.5% (inactive)
13 | CCN1CCN(c2nc(F)c3c(c2F)S(=O)(=O)CCN3CC2CCCO2)CC1 (stereo not drawn) | 16.6% (inactive)
14 | CC(=O)c1cccc(NC(=O)c2cccc(-c3nc(-c4ccccc4)no3)c2)c1 | 1.73% (inactive)
15 | Cn1cc(CN2CCC3(CC2)Nc2cc(Cl)ccc2C2=NCCN23)cn1 | -4.3% (inactive)
16 | CCOC(=O)c1cnc2c(C(F)(F)F)cccc2c1Sc1ccc(C)cc1C | 3.52% (inactive)
17 | CC(=O)Nc1ccc2c(c1)nc(CCN1CCCC1)n2C | -8.68% (inactive)
18 | COc1ccc(-c2nc(N(Cc3ccccc3)C(=O)CN3CCOCC3)sc2C)cc1 | -13.9% (inactive)
19 | O=C(Cn1cccc(S(=O)(=O)N2CCCC2)c1=O)Nc1ccccc1 | -38% (inactive)
20 | COc1cccc(CN2C(=O)c3ccccc3C2C(=O)NCc2ccccc2OC)c1 (stereo not drawn) | 13.5% (inactive)
21 | COc1ccc(CNC(=O)CSc2nnc3c4ccccc4nc(-c4ccco4)n23)cc1 | -17% (inactive)
22 | COc1ccccc1C(=O)Nc1cccn2nc(C3CCC3)nc12 | 2.42% (inactive)

Row | SMILES | inhibition
23 | CN1CC(c2ncn[nH]2)c2cc(C(=O)NCc3ccccc3)ccc21 (stereo not drawn) | -5% (inactive)
24 | CC(C)(C)C(=O)Cn1c(=O)n(Cc2ccco2)c(=O)c2ccccc21 | -6.03% (inactive)
25 | CC(C)NC(=O)N1CCCN(C2CCN(Cc3ccccc3)C2=O)CC1 (stereo not drawn) | -36.9% (inactive)
26 | COc1ccc(-c2noc(CNC(=O)CCc3ccccc3)n2)cc1OC | 8.5% (inactive)
27 | O=C(Cn1cnc2c(sc3ccccc32)c1=O)Nc1ccc2c(c1)OCCO2 | 23.3% (inactive)
28 | Cc1ccc(N(C)C(=O)CCn2cnc3ccccc3c2=O)cc1 | -3.3% (inactive)
29 | Cc1ccc(-n2c3c(c(=O)[nH]c2=O)CN(Cc2ccco2)CN3)cc1 | -9.75% (inactive)
30 | O=C(COc1cccc2ccc(N3CCC(Cc4ccccc4)CC3)nc12)Nc1cccc(F)c1 | 46.2% (active)
31 | CC(C)(C)C(=O)OCc1noc(-c2ccccc2)n1 | 16.8% (inactive)
32 | O=C(Nc1c(C(=O)N2CCOCC2)oc2ccccc12)c1ccccc1F | -1.41% (inactive)
33 | COc1ccc(-c2cc(=O)oc3c(C)c(OCc4ccccc4F)ccc23)cc1 | 49.1% (active)
34 | Cc1ccc(CSc2nnc(/C=C/c3ccccc3)o2)cc1 | 39.9% (active)
35 | O=C(CSc1ncnc2nc[nH]c12)NC1CCCCC1 | -12.5% (inactive)
36 | Fc1cccc(Nc2nc(-c3ccncc3)nc3c2CCC3)c1 | 48.8% (active)
37 | CCCCn1c(=O)[nH]c2cc(-c3nc(-c4ccccn4)no3)ccc2c1=O | -20.4% (inactive)
38 | O=C(Nc1ccc(-c2nc3cccnc3s2)cc1)C(c1ccccc1)c1ccccc1 | -146% (inactive)
39 | CCOc1ccc2nc(NC(=O)CN3CCC(C(N)=O)CC3)sc2c1 | -0.089% (inactive)
40 | COc1ccccc1OCCC(=O)Nc1cccc(S(=O)(=O)N(C)C)c1 | 9.63% (inactive)
41 | COc1ccc(CC(=O)Nc2ccc3c(c2)CN(C(=O)c2ccco2)CC3)cc1 | 46.1% (active)
42 | CC(=O)Nc1ccc(C(=O)CSc2nc3ccc(C)cc3[nH]2)cc1 | 12.1% (inactive)
43 | COc1ccc(F)cc1-c1ccccc1CC1CNCCNC1=O (stereo not drawn) | -14.6% (inactive)
44 | COc1cnc(-c2ccccn2)nc1Sc1ccc(Cl)cc1Cl | -0.938% (inactive)

Row | SMILES | inhibition
45 | O=C(Nc1ccc2c(c1)OCO2)c1sc2cc(Cl)ccc2c1Cl | -7.31% (inactive)
46 | CCCSc1nc(NCC2CCCO2)c2c3c(sc2n1)COC(C)(C)C3 (stereo not drawn) | -37.2% (inactive)
47 | CC(C)Cc1noc(CN2CCC3(CC2)CC3c2nnc(-c3cccc(F)c3)o2)n1 (stereo not drawn) | 0.0905% (inactive)
48 | Cc1nccc(C2CN(C(=O)CCc3c[nH]c4ccccc34)CCO2)n1 (stereo not drawn) | -0.542% (inactive)
49 | COc1ccc(NC(=O)c2cc(=O)[nH]c3ccccc23)cc1S(=O)(=O)N1CCOCC1 | -3.19% (inactive)
50 | CC(C)Cc1nc2sc3c(N(CCO)Cc4ccccc4)ncnc3c2c2c1COC(C)(C)C2 | 29.6% (inactive)
51 | O=C(Cn1cnc2ccccc21)N1CCCc2ccccc21 | -1.89% (inactive)
52 | CC(C)N1CCN(C(=O)Cn2c(=O)n(-c3ccccc3)c3ncccc32)CC1 | -9.73% (inactive)
53 | CC1CCN(c2ncc3c(n2)CCC(C(=O)NC(C)c2cccnc2)C3)CC1 (stereo not drawn) | -33.2% (inactive)
54 | O=C(Cc1ccc(Cl)cc1)N1CCC2(CN(Cc3ccc(O)cc3)C2)C1 | -0.288% (inactive)
55 | CN1CCCCC[C@@H]2[C@@H]1C[C@@H](Cc1ccccc1)N2C(=O)c1cc(C2CC2)[nH]n1 | 14.4% (inactive)
56 | Cc1cccc(NC(=O)c2csc(-c3cn(C)c4ncccc34)n2)c1 | 2.63% (inactive)
57 | CC1=C(c2ccc(C)cc2)S(=O)(=O)NC1=NCc1cccc(Br)c1 | 46% (active)
58 | Cc1c(CN2CCOC(c3cncc(-c4ccccc4F)n3)C2)cnn1C (stereo not drawn) | -0.212% (inactive)
59 | CCCCc1nc2sc3c(SCC(=O)NCc4ccccc4)ncnc3c2c2c1CCC2 | 44.6% (active)
60 | O=S(=O)(c1ccc(S(=O)(=O)N2CCN3CCCC3C2)cc1)N1CCOCC1 (stereo not drawn) | -8.52% (inactive)
61 | Cc1c(C(=O)NC2CCCCC2)oc2ccccc12 | 0.0641% (inactive)
62 | Cc1ccccc1-c1nc(-c2cccc(OCC(=O)N3CCOCC3)c2)no1 | 48.9% (active)
63 | Cc1nn(C)c(C)c1CN(C(=O)Cn1cc(C(C)C)nn1)C1CC1 | -1.87% (inactive)
64 | CC(OC(=O)c1cn(-c2ccccc2)nc1-c1cccnc1)C(=O)Nc1cccc(S(=O)(=O)N(C)C)c1 (stereo not drawn) | 41.1% (active)
65 | COc1cccc(NC(=O)c2ccc3c(c2)N(S(C)(=O)=O)CC3)c1 | 30.4% (active)
66 | Cc1ccc(C(=O)N2CCc3cc(-c4csc(NC(=O)CNc5ccccc5)n4)ccc32)cc1 | 32.4% (active)

Row | SMILES | inhibition
67 | COc1cc(OC)cc(C(=O)Nc2ccc(S(=O)(=O)Nc3cc(C)on3)cc2)c1 | 3.28% (inactive)
68 | CCc1nnc(NC(=O)C2CCN(C(=O)c3ccc(F)cc3)CC2)s1 | 5.9% (inactive)
69 | Cn1c(=O)c2c(SCC(=O)N3CCC(Cc4ccccc4)CC3)nc(-c3cccs3)nc2n(C)c1=O | 2.08% (inactive)
70 | N#Cc1cccc(NC(=O)C2Cc3ccccc3CN2C(=O)c2ccccc2)c1 (stereo not drawn) | -4.46% (inactive)
71 | C[C@H](NC(=O)c1ccc2c(c1)OCO2)c1nc2cc(-c3ccc(F)cc3)ncn2n1 | 35% (active)
72 | COCCNC(=O)C(Cc1ccccc1)N1Cc2ccccc2C1=O (stereo not drawn) | 4.85% (inactive)
73 | COc1ccc(S(=O)(=O)Nc2ccc(-c3ccc(OC)nn3)cc2)cc1 | 14.6% (inactive)
74 | COc1cccc(-c2cc(C(=O)N3CCN(c4ccc(N5CCOCC5)nn4)CC3)[nH]n2)c1 | 33.1% (active)
75 | CC(CCc1ccccc1)NC(=O)c1cc2cc(Oc3ccccc3)ccc2[nH]1 (stereo not drawn) | 32.3% (active)
76 | CCOc1ccc2c(c1)c(=O)c(C(=O)c1ccccc1)cn2CC(=O)Nc1ccc(OC)cc1 | -0.53% (inactive)
77 | O=C(Nc1ccc2sc(NC(=O)C3CCCCC3)nc2c1)NC1CCCC1 | 20.6% (inactive)
78 | O=C(CCc1csc(NC(=O)c2ccc(=O)[nH]c2)n1)NCCc1c[nH]c2ccccc12 | 36.5% (active)
79 | O=C(NCC1CC1)c1nc(-c2ccc3[nH]ccc3c2)no1 | -9.5% (inactive)
80 | Cc1ccc(NS(=O)(=O)c2cc(C(=O)NCc3cccnc3)ccc2Cl)cc1 | 6.21% (inactive)
81 | COc1ccc(CNC(=O)c2[nH]nc3c2CCc2ccccc2-3)cc1 | 67.3% (active)
82 | COc1ccc(NC(=O)c2sc(N3CCOCC3)nc2-c2ccccc2)c(OC)c1 | 52.7% (active)
83 | Cc1cccc(-c2nnc(-c3cccc(S(=O)(=O)N4CCCC4)c3)o2)c1 | 6.44% (inactive)
84 | CCN1CCN(c2nc3c(c(=O)[nH]c(=O)n3C)n2CC(O)c2ccccc2)CC1 (stereo not drawn) | -4.6% (inactive)
85 | CC(=O)N1CCc2cc(C(O)CN3CCN(c4ccccc4)CC3)ccc21 (stereo not drawn) | 47.6% (active)
86 | CCOCCCNc1ncnc2c1sc1nc(N3CCOCC3)c3c(c12)CC(C)(C)OC3 | -1.37% (inactive)
87 | CCOc1ccccc1NC(=O)COc1cccc2c1OC(C)(C)C2 | 8.61% (inactive)
88 | CC(CCc1ccccc1)NC(=O)COC(=O)c1ccc2[nH]c3c(c2c1)CCCC3 (stereo not drawn) | 15.2% (inactive)
